RVFV N-RNA inh: inhibitors of Rift Valley Fever Virus nucleocapsid-RNA interaction; % bound, % (concentration not given with the values); P21700; RVFV N-RNA binding, fluorescence polarization; active compounds read low; 20,000 tested, 0.1% active; in the data active means % bound below about 75%
Target sequence (P21700 whole entry, looked up): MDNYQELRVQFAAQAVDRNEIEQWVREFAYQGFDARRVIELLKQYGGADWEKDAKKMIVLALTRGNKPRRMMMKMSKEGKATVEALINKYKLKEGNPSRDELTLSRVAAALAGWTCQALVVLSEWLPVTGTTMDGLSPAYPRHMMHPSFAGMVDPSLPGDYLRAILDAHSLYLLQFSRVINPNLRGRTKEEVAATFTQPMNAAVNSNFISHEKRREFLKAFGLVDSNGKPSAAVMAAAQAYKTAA
The depositor's hits bear a star; ! = not confirmed by another sample. The entries come from a sample that favours hits as a whole.

SMILES	RVFV N-RNA inh
O=C(NCCN1CCOCC1)C1(c2cccs2)CCOCC1	92.6
Cc1cc(NC(=O)CCC(=O)Nc2cc(C)on2)no1	96.9
OCC(O)CN=Cc1c(O)[nH]c2ccccc12 (configuration not stated)	92.3
NC(CO)C(=O)NNCc1ccc(O)c(O)c1O (configuration not stated)	85.1
Cc1nc2ccccn2c1/C(O)=C1\C(=O)C(=O)N(CCCN2CCOCC2)C1c1cccc(F)c1 (configuration not stated)	93.0
CCOC(=O)/C(N=O)=C(/O)c1ccccc1	91.2
CCCCCC(=O)NC1CCN(C)CC1	102.1
O=S(=O)(/N=C/c1ccco1)c1cccs1	98.7
N#Cc1cccc2c1[nH]c1ccc(Cl)cc12	99.1
COc1cc(CNC2CCCCC2C)cc(OC)c1 (configuration not stated)	90.1
O=C(Nc1ccc2c(c1)OCO2)Nc1ccc(N2CCOCC2)c2nonc12	99.0
CCN(Cc1ccccc1)Cc1cccnc1	108.4
CC(C)Cn1ncc(=O)n(CC(C)C)c1=O	105.3
CC(C)NC(=O)CSc1nc2ccccc2c(=O)n1-c1ccccc1	90.1
CCOC(=O)Cn1cc(/C=C(\C#N)Sc2nc3ccccc3s2)c2ccccc21	92.8
Cc1cc(NC(=O)Cn2c(=O)n(CC(=O)NCCc3ccccc3)c(=O)c3ccccc32)n[nH]1	87.2
CC1CC(=O)c2cc(Cl)ccc2S1 (configuration not stated)	93.7
C=CCOC(c1ccccc1)c1nc2ccccc2n1CC=C (configuration not stated)	99.9
CN=c1nc(-c2ccccc2)n(-c2ccccc2)s1	49.7*
CCN(CC)C(=O)c1ccccc1Sc1ccccc1C#N	98.8
O=C(O)c1ccc2c3c(cccc13)C(=O)N(c1ccccc1O)C2=O	96.7
C=CCN=Cc1c(O)[nH]c2ccccc12	94.2
CCOC(=O)c1nn(-c2ccc(C)cc2)c(=N)s1	91.1
O=C(CSc1ccccc1)N/N=C/c1ccccc1O	88.9
NC(=O)CSc1nc2ccc(Cl)cc2[nH]1	99.7
SMILES	RVFV N-RNA inh
Cc1cccn2cc(CNC(=O)CC(C)(C)C)nc12	98.8
O=C(Nc1ccccc1)N1CCN(C(=O)C2CCCO2)CC1 (configuration not stated)	91.9
CCn1nnc2c(NC3CCCCC3)ncnc21	100.9
CC(=O)Oc1c(C)cc(C)c2ccc(C)nc12	99.0
C[N+](C)(C)CCOP(=O)(O)OP(=O)([O-])OC[C@H]1O[C@@H](n2ccc(N)nc2=O)C(O)[C@H]1O (some centres not stated)	94.6
CCSc1nnc(-c2ccccc2)n1-c1ccccc1	97.7
COc1ccccc1C(=O)CS(=O)(=O)c1ccc(C)cc1	85.6
O=C(O)Cc1ccc2c(c1)OCO2	91.1
Cc1cc2ncn(C(=O)N(C)C)c2cc1C	99.8
O=C(CCCN1CCC2(CC1)C(=O)NCN2c1ccccc1)c1ccc(F)cc1	56.0*!
CCCCSc1nnc(-c2ccco2)n1N	98.8
O=C1NC(=O)C2C3C=CC(O3)C12 (configuration not stated)	94.2
COc1ccc(NC(=S)NC(=O)c2oc3ccccc3c2C)c(OC)c1	94.2
O=C(Oc1c(C(=O)c2ccccc2)sc2ccccc12)c1ccco1	96.4
O=C(O)CSc1nnc2n1-c1ccc(Cl)cc1NN2	55.9*
COc1ccccc1NC(=O)Nc1nc(CC(=O)N2CCCC2)cs1	94.9
CC(C)(C)n1nc(C2CC2)cc1NC(=O)c1ccccc1	92.8
CCOC(=O)c1ccc(-n2nc(C)c(C(=O)OCC)c2C)cc1	90.8
N/C(=N\OC(=O)c1ccc2ncsc2c1)c1ccccc1	94.2
Cc1ccc(C(=O)Nc2ccc(-c3nnc(-c4ccco4)o3)cc2)cc1C	96.4
Cc1cc(NC=C(C#N)C#N)no1	90.8
COc1ccc(OC)c(C2c3cccn3CCN2S(=O)(=O)c2ccccc2C(F)(F)F)c1 (configuration not stated)	106.6
O=C1c2cccc3c(Cl)ccc(c23)C(=O)N1c1ccccn1	88.9
CC(=O)OCCSc1nc(N(C)C)nc(N(C)C)n1	98.6
COc1cc2c(cc1OC)/C(=C/C(N)=O)NC(C)(C)C2	93.0
SMILES	RVFV N-RNA inh
Cn1c(=O)c2c(SCCN3CCOCC3)nc(-c3ccccc3Cl)nc2n(C)c1=O	96.3
CCc1ccc(S(=O)(=O)NCCc2csc(C)n2)cc1	93.1
COC(=O)Nc1ccc2c(c1)CCCN2S(=O)(=O)c1ccc(C)cc1	87.6
Cn1c(=O)c(C(=O)Nc2cccc(O)c2)c(O)c2ccccc21	96.5
OCCN=Cc1[nH]c2ccccc2c1O	54.9*
Cc1ccc(N2C(=O)c3cccc4c(N5CCN(C)CC5)ccc(c34)C2=O)c2cccnc12	54.7*
O=C(CCCN1CCC(O)(c2ccc(Cl)cc2)CC1)c1ccc(F)cc1	100.7
Cc1cc(N2CCN(c3ccccc3)CC2)nc2cc(Cl)ccc12	91.7
CCCN=Cc1c(O)n(C2CCCCC2)c(=O)n(C2CCCCC2)c1=O	98.2
O=C(O)c1ccccc1C(=O)N1CCN(c2ccncc2)CC1	97.4
Cn1c(O)c(C=NCc2ccc3c(c2)OCO3)c(=O)[nH]c1=S	101.4
CCn1c(O)c(C=NC2CCCCCC2)c(=O)[nH]c1=S	96.7
Cc1c(Cc2ccccc2)c(=O)oc2cc(OC(=O)c3ccco3)ccc12	82.1
C=CCN1C(=O)C2Cc3c([nH]c4ccccc34)C(C)N2C1=S (configuration not stated)	78.8
C/C=C/C(=O)NC(C)c1ccccc1 (configuration not stated)	96.9
Cc1ccc(C(=O)Nc2ccccc2N2CCCCC2)c(C)c1	97.8
CC1(C)Cn2c(nnc2-c2ccccc2)S1	92.2
CC1CCN(CCCC(=O)c2ccc(F)cc2)CC1	95.7
Cc1ccccc1OC(C)C(=O)N1CCCc2ccccc21 (configuration not stated)	97.9
Clc1ccc2c(c1)NNc1nncn1-2	93.1
CN(Cc1ccccc1)Cc1ccco1	93.9
NC(CO)C(=O)N/N=C/c1ccc(O)c(O)c1O (configuration not stated)	50.6*

Compound activity (PubChem)
